Measurements taken from PubChem BioAssay (NCI).
About 79,000 compounds went through this panel and 15% of them were active in at least one assay; those are over-represented in the sample as a whole. Unmarked numbers belong to inactive results. Activity calls are given as the source filed them. No stated cut-off is given here; in the data, active means growth inhibition above about 70%; inactive means the rest.

Tests used:
[1] = NCI Yeast Anticancer Drug Screen. Data for the rad52 strain (AID 147);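 further: 0% = growth of vehicle-treated control cultures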; conditions: S. cerevisiae rad52 mutant growth inhibition, hits give high values
Method in brief: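 Genetically altered yeast (DNA damage repair defect) treated with compound; inhibition calculated relative to vehicle.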

[2] = NCI Yeast Anticancer Drug Screen. Data for the wt1 strain (AID 149);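 further: 0% = growth of vehicle-treated wt1 cultures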; conditions: S. cerevisiae wt1 strain (SPY 50644) growth inhibition, hits give high values
Method in brief: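 wt1 yeast, compound-treated; % growth inhibition vs vehicle control.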

[3] = NCI Yeast Anticancer Drug Screen. Data for the rad50EPP+ strain (AID 151);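 further: 0% = growth of vehicle-treated control cultures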; conditions: S. cerevisiae rad50 mutant strain, hits give high values
Method in brief: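 Strain rad50EPP+; compound exposure; % growth inhibition vs vehicle.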

[4] = NCI Yeast Anticancer Drug Screen. Data for the mgt1 strain (AID 153); conditions: S. cerevisiae mgt1 mutant growth inhibition, hits give high values
Method in brief: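 Read-out: yeast growth inhibition vs vehicle control. Strain mgt1, drawn from a panel altered in DNA damage repair or cell cycle control.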

[5] = NCI Yeast Anticancer Drug Screen. Data for the rad50 strain (AID 155);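 further: 0% = growth of vehicle-only cultures of the same strain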; conditions: S. cerevisiae rad50 strain growth inhibition, hits give high values
Method in brief: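 Genetically altered yeast (DNA repair pathway); compound treatment; growth inhibition vs vehicle ctrl.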

[6] = NCI Yeast Anticancer Drug Screen. Data for the mec2-1 strain (AID 157); conditions: S. cerevisiae mec2-1 strain, hits give high values
Method in brief: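 Cells of the genetically defined mec2-1 yeast strain are incubated with test compound. Inhibition of growth is calculated against vehicle-treated controls.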

[7] = NCI Yeast Anticancer Drug Screen. Data for the rad14 strain (AID 159);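 further: 0% = growth of vehicle-treated control cultures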; conditions: S. cerevisiae rad14 strain growth inhibition, hits give high values
Method in brief: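 Test compounds were applied to a repair-deficient yeast strain. Its growth was then compared with that of cultures given vehicle alone, and inhibition was expressed relative to those controls.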

[8] = NCI Yeast Anticancer Drug Screen. Data for the sgs1 mgt1 strain (AID 161);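 further: 0% = growth of cultures given vehicle only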; conditions: S. cerevisiae sgs1 mgt1 strain, hits give high values
Method in brief: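 Inhibition of yeast growth, normalised to vehicle-treated controls, is reported for a strain bearing genetic alterations in DNA damage repair.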

[9] = NCI Yeast Anticancer Drug Screen. Data for the CLN2oe strain (AID 163);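 further: 0% = growth of vehicle-only control cultures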; conditions: S. cerevisiae CLN2oe strain, hits give high values
Method in brief: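 Strain altered in cell-cycle control, incubated with compound; growth compared to solvent-treated controls.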

[10] = NCI Yeast Anticancer Drug Screen. Data for the cln2 rad14 strain (AID 165);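 further: 0% = growth equal to vehicle treated cultures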; conditions: S. cerevisiae cln2 rad14 strain, hits give high values
Method in brief: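 The screen exposed genetically defined yeast (cln2 rad14) to test compounds and scored growth inhibition relative to vehicle-treated controls.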

[11] = NCI Yeast Anticancer Drug Screen. Data for the bub3 strain (AID 167); conditions: S. cerevisiae bub3 mutant strain, hits give high values
Method in brief: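 Yeast carrying a defined mutation is treated with each compound, and growth is compared with that of vehicle-exposed cells to give inhibition.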

[12] = NCI Yeast Anticancer Drug Screen. Data for the wt2 strain (AID 169);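 further: 0% = growth of vehicle-treated yeast cultures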; conditions: S. cerevisiae wt2 strain growth inhibition, hits give high values
Method in brief: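 Steps: yeast strain treated with compound; growth recorded; inhibition calculated relative to cultures given vehicle alone.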

[13] = NCI Yeast Anticancer Drug Screen. Data for the mlh1 strain (AID 171);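 further: 0% = growth of vehicle-treated control cultures of the same strain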; conditions: S. cerevisiae mlh1 strain growth inhibition, hits give high values
Method in brief: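 Yeast screen: mutant strain plus compound, growth scored against vehicle control wells.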

[14] = NCI Yeast Anticancer Drug Screen. Data for the sgs1 strain (AID 173);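 further: 0% = growth of vehicle-only control cultures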; conditions: S. cerevisiae sgs1 mutant, hits give high values
Method in brief: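 Inhibition of yeast growth served as the measure. The mutant strain was treated with each compound, and growth was normalised to cultures receiving vehicle alone.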

[15] = NCI Yeast Anticancer Drug Screen. Data for the mlh1 rad18 strain (AID 175); conditions: S. cerevisiae mlh1 rad18 strain growth inhibition, hits give high values
Method in brief: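 Compound-treated yeast growth, normalised to vehicle controls. Strain bears defined DNA repair mutations.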

[16] = NCI Yeast Anticancer Drug Screen. Data for the rad18 strain (AID 177); conditions: S. cerevisiae rad18 mutant growth inhibition, hits give high values
Method in brief: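 Inhibition values reflect reduced yeast growth compared with vehicle-treated controls, using a strain engineered with a DNA damage repair defect.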

[17] = at 5.0 µM (retest, dose inferred, filed as 0.5)
[18] = at 50.0 µM (retest, dose inferred, filed as 5.0)

Cc1ccc(N)c(S)c1
growth inhibition ([1]; at 1.2 µM): -56% | growth inhibition ([1]; at 3.7 µM): -52% | growth inhibition ([1]; at 11.0 µM): -12% | growth inhibition ([1]; at 33.0 µM): 88% (active) | growth inhibition ([1]; at 100.0 µM): 97% (active) | growth inhibition ([2]; at 1.2 µM): -23% | growth inhibition ([2]; at 3.7 µM): -29% | growth inhibition ([2]; at 11.0 µM): -19% | growth inhibition ([2]; at 33.0 µM): 75% (active) | growth inhibition ([2]; at 100.0 µM): 99% (active) | growth inhibition ([3]; at 1.2 µM): -49% | growth inhibition ([3]; at 3.7 µM): -39% | growth inhibition ([3]; at 11.0 µM): 76% (active) | growth inhibition ([3]; at 33.0 µM): 95% (active) | growth inhibition ([3]; at 100.0 µM): 91% (active) | growth inhibition ([4]; at 1.2 µM): -11% | growth inhibition ([4]; at 3.7 µM): -13% | growth inhibition ([4]; at 11.0 µM): 15% | growth inhibition ([4]; at 33.0 µM): 98% (active) | growth inhibition ([4]; at 100.0 µM): 99% (active) | growth inhibition ([5]; at 1.2 µM): -34% | growth inhibition ([5]; at 3.7 µM): -27% | growth inhibition [5, 17]: 1% | growth inhibition ([5]; at 11.0 µM): -4% | growth inhibition ([5]; at 33.0 µM): 91% (active) | growth inhibition [5, 18]: 77% (active) | growth inhibition ([5]; at 50.0 µM): 10.4% | growth inhibition ([5]; at 100.0 µM): 94% (active) | growth inhibition ([6]; at 1.2 µM): -24% | growth inhibition ([6]; at 3.7 µM): -15% | growth inhibition [6, 17]: -19% | growth inhibition ([6]; at 11.0 µM): -9% | growth inhibition ([6]; at 33.0 µM): 96% (active) | growth inhibition [6, 18]: 75% (active) | growth inhibition ([6]; at 50.0 µM): 36.3% | growth inhibition ([6]; at 100.0 µM): 98% (active) | growth inhibition ([7]; at 1.2 µM): -43% | growth inhibition ([7]; at 3.7 µM): -36% | growth inhibition ([7]; at 11.0 µM): -22% | growth inhibition ([7]; at 33.0 µM): 55% | growth inhibition ([7]; at 100.0 µM): 96% (active) | growth inhibition [8, 17]: -1% | growth inhibition [8, 18]: 36% | growth inhibition ([8]; at 50.0 µM): 80.3% (active) | growth inhibition ([9]; at 1.2 µM): -15% | growth inhibition ([9]; at 3.7 µM): -3% | growth inhibition ([9]; at 11.0 µM): 13% | growth inhibition ([9]; at 33.0 µM): 93% (active) | growth inhibition ([9]; at 100.0 µM): 99% (active) | growth inhibition [10, 17]: 35% | growth inhibition [10, 18]: 63% | growth inhibition ([10]; at 50.0 µM): -1.5% | growth inhibition ([11]; at 1.2 µM): -35% | growth inhibition ([11]; at 3.7 µM): -11% | growth inhibition [11, 17]: 15% | growth inhibition ([11]; at 11.0 µM): 48% | growth inhibition ([11]; at 33.0 µM): 98% (active) | growth inhibition [11, 18]: 92% (active) | growth inhibition ([11]; at 50.0 µM): 81.5% (active) | growth inhibition ([11]; at 100.0 µM): 98% (active) | growth inhibition ([12]; at 1.2 µM): -48% | growth inhibition ([12]; at 3.7 µM): -25% | growth inhibition ([12]; at 11.0 µM): -4% | growth inhibition ([12]; at 33.0 µM): 93% (active) | growth inhibition ([12]; at 100.0 µM): 99% (active) | growth inhibition ([13]; at 1.2 µM): -19% | growth inhibition ([13]; at 3.7 µM): -3% | growth inhibition ([13]; at 11.0 µM): 26% | growth inhibition ([13]; at 33.0 µM): 98% (active) | growth inhibition ([13]; at 100.0 µM): 97% (active) | growth inhibition ([14]; at 1.2 µM): -29% | growth inhibition ([14]; at 3.7 µM): -34% | growth inhibition ([14]; at 11.0 µM): 14% | growth inhibition ([14]; at 33.0 µM): 98% (active) | growth inhibition ([14]; at 100.0 µM): 98% (active) | growth inhibition [15, 17]: 20% | growth inhibition [15, 18]: 95% (active) | growth inhibition ([15]; at 50.0 µM): 92.2% (active) | growth inhibition ([16]; at 1.2 µM): -48% | growth inhibition ([16]; at 3.7 µM): -37% | growth inhibition ([16]; at 11.0 µM): -22% | growth inhibition ([16]; at 33.0 µM): 42% | growth inhibition ([16]; at 100.0 µM): 90% (active)
